Assay [1] in a line: qHTS RealTime-Glo MT Cell Viability Assay in HepG2 cells - 8 hour (AID 1224873). Also: nearly all actives have a fitted effect of over 55% in size. Put shortly:
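HepG2 cells mixed with RealTime-Glo MT reagents (NanoLuc plus cell-permeant prosubstrate) were seeded at 600 cells/well, incubated 5 h at 37 C/5% CO2, then pinned with compounds in DMSO; nonlytic luminescence tracked viability during 40 h treatment.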

The nature of assay [2]: qHTS RealTime-Glo MT Cell Viability Assay in HEK293 cells - 40 hour (AID 1224874). Also: nearly all actives have a fitted effect of over 50% in size. Also: potency is read from the fitted curve at half-maximal effect. Particulars: RealTime-Glo luminescence; max response: stronger effect = lower value. A digest of the protocol: (§1)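 600 HEK293 cells per well, dispensed already mixed with RealTime-Glo MT reagents. Compound dosing came 5 h later. The same wells were read for luminescence at 0, 8, 16, 24, 32 and 40 h of exposure at 37 C.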
For orientation: In qHTS, concentration-response curves come from the screen itself.

Assay [3] in a line: A CellTox Green Cytotoxicity Assay to monitor cytotoxicity in HepG2 cells - 16 hour (AID 1224876). Also: nearly all actives have a fitted effect of over 45% in size. Also: potency is read from the fitted curve at half-maximal effect. A digest of the protocol:
(§2)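 First, HepG2 cells (600/well) mixed with reagent were plated; second, after 5 h at 37 C they received compounds via pintool; third, fluorescence was measured at 0 h through 40 h at 8 h intervals.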

The nature of assay [4]: qHTS RealTime-Glo MT Cell Viability Assay in HepG2 cells - 32 hour (AID 1224877). Also: nearly all actives have a fitted effect of over 55% in size. Also: potency is read from the fitted curve at half-maximal effect. A digest of the protocol: (§3)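 Tox21 10K library screened in qHTS format on HepG2 cells carrying RealTime-Glo reagents. Compounds were added after a 5 h preincubation, and the luminescent signal from continuous culture was measured repeatedly during 40 h treatment.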
Assay [5] in a line: A CellTox Green Cytotoxicity Assay to monitor cytotoxicity in HepG2 cells - 24 hour (AID 1224878). Also: nearly all actives have a fitted effect of over 45% in size. Also: potency is read from the fitted curve at half-maximal effect. A digest of the protocol:
as §2

The nature of assay [6]: A CellTox Green Cytotoxicity Assay to monitor cytotoxicity in HepG2 cells - 40 hour (AID 1224879). Also: nearly all actives have a fitted effect of over 40% in size. Also: potency is read from the fitted curve at half-maximal effect. A digest of the protocol:
as §2

Assay [7] in a line: qHTS RealTime-Glo MT Cell Viability Assay in HEK293 cells - 0 hour (AID 1224880). Also: top concentration of the series differs between compounds; nearly all actives have a fitted effect of over 45% in size. Put shortly:
as §1

The nature of assay [8]: A CellTox Green Cytotoxicity Assay to monitor cytotoxicity in HEK293 cells - 32 hour (AID 1224881). Also: nearly all actives have a fitted effect of over 40% in size. Also: potency is read from the fitted curve at half-maximal effect. A digest of the protocol: (§4)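 Dead-cell fluorescence measured kinetically: asymmetric cyanine dye, HEK293, 600 cells/well, 5 h settle, 23 nL cpd/DMSO, 37 C, reads 0–40 h every 8 h.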
A short description of assay [9]: A CellTox Green Cytotoxicity Assay to monitor cytotoxicity in HepG2 cells - 32 hour (AID 1224883). Also: nearly all actives have a fitted effect of over 50% in size. Also: potency is read from the fitted curve at half-maximal effect. A digest of the protocol: as §2
Assay [10] can be described thus: A CellTox Green Cytotoxicity Assay to monitor cytotoxicity in HEK293 cells - 8 hour (AID 1224884). Also: nearly all actives have a fitted effect of over 35% in size. Also: potency is read from the fitted curve at half-maximal effect. A digest of the protocol: as §4
A short description of assay [11]: qHTS RealTime-Glo MT Cell Viability Assay in HepG2 cells - 16 hour (AID 1224885). Also: nearly all actives have a fitted effect of over 50% in size. Also: potency is read from the fitted curve at half-maximal effect. A digest of the protocol: as §3
The nature of assay [12]: qHTS RealTime-Glo MT Cell Viability Assay in HEK293 cells - 8 hour (AID 1224887). Also: nearly all actives have a fitted effect of over 50% in size. Also: potency is read from the fitted curve at half-maximal effect. Put shortly: as §1
A short description of assay [13]: A CellTox Green Cytotoxicity Assay to monitor cytotoxicity in HEK293 cells - 16 hour (AID 1224888). Also: nearly all actives have a fitted effect of over 35% in size. Also: potency is read from the fitted curve at half-maximal effect. A digest of the protocol:
as §4

The nature of assay [14]: qHTS RealTime-Glo MT Cell Viability Assay in HepG2 cells - 0 hour (AID 1224889). Also: nearly all actives have a fitted effect of over 50% in size. Also: potency is read from the fitted curve at half-maximal effect. Put shortly: as §3
Assay [15] in a line: A CellTox Green Cytotoxicity Assay to monitor cytotoxicity in HepG2 cells - 8 hour (AID 1224890). Also: nearly all actives have a fitted effect of over 45% in size. Also: potency is read from the fitted curve at half-maximal effect. A digest of the protocol: as §2
Assay [16] in a line: qHTS RealTime-Glo MT Cell Viability Assay in HEK293 cells - 16 hour (AID 1224872). Also: nearly all actives have a fitted effect of over 50% in size. Also: potency is read from the fitted curve at half-maximal effect. A digest of the protocol: (§5)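 Luminescence generated by NanoLuc from substrate produced by living HEK293 cells served as the viability signal. Each value reflects the reading at its stated time point during continuous 40 h compound exposure at 37 C.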
Assay [17] is described as follows: A CellTox Green Cytotoxicity Assay to monitor cytotoxicity in HEK293 cells - 24 hour (AID 1224875). Also: nearly all actives have a fitted effect of over 45% in size. Also: potency is read from the fitted curve at half-maximal effect. A digest of the protocol: as §4
Assay [18] can be described thus: A CellTox Green Cytotoxicity Assay to monitor cytotoxicity in HepG2 cells - 0 hour (AID 1224882). Also: nearly all actives have a fitted effect of over 35% in size. Also: potency is read from the fitted curve at half-maximal effect. A digest of the protocol: as §2
A short description of assay [19]: qHTS RealTime-Glo MT Cell Viability Assay in HEK293 cells - 24 hour (AID 1224886). Also: nearly all actives have a fitted effect of over 50% in size. Also: potency is read from the fitted curve at half-maximal effect. A digest of the protocol: as §5
Assay [20] in a line: qHTS assay to identify small molecule antagonists of the estrogen receptor alpha (ER-alpha) signaling pathway using the BG1 cell line in the presence of 0.1 nM 17-beta-estradiol - cell viability counter screen (AID 1259241). Also: nearly all actives have a fitted effect of over 40% in size. Also: potency is read from the fitted curve at half-maximal effect. Put shortly:
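VM7Luc4E2 cells (endogenous ER-alpha, 4×ERE-luciferase), hormone-starved 5 days in charcoal-stripped FBS, were treated with compounds plus 0.1 nM 17beta-estradiol for 22 hr at 37C; viability read in same wells as CellTiter-Fluor live-cell protease fluorescence.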

Values joined by “and” are separate entries in the source; they are usually repeats but may differ in a detail not shown here. Identical values can stand only once. Results filed as inconclusive are left out. Some structures have more than one record in an assay (separate samples or runs), and their calls can disagree. Active and inactive are the calls of the source. Calls follow the shape of the dose curve; as a rule, active = well fitted curve in the direction sought with a large enough effect in the repeat runs; inconclusive = weak or mixed curves; inactive = no such curve, though single readings can be large; an effect the other way counts as inactive or inconclusive.

The results in this text go back to PubChem BioAssay (Tox21).
% is scaled to controls: 0 for no effect and ±100 for the full control effect.

In the case of `Cn1cnc([N+](=O)[O-])c1Sc1ncnc2nc[nH]c12`, the Potency result in assay [1], in assay [3], in [4], in assay [5], in assay [7] and in assay [10] was “inactive” each time. In addition, the Potency result in [11], in [12], in assay [13], in assay [14] and in assay [15] was “inactive” in each case. The Potency in assay [2] is 20.5 µM (active) and 21.3 µM (active); in assay [6], 54.5 µM (active) and inactive; in [8], 30.7 µM (active) and inactive; in assay [9], 54.5 µM (active) and inactive.
In the case of `O=C1OC2(c3cc(Br)c(O)c(Br)c3Oc3c2cc(Br)c(O)c3Br)c2c(Cl)c(Cl)c(Cl)c(Cl)c21`, the Potency result in assay [16], in assay [1], in [4], in [11], in assay [19] and in [12] was “inactive” throughout. For the same compound, in assay [2], the max response is -3.53% (inactive). In addition, the Potency in [17] was 3.9 µM (active) and 26.5 µM (active); in assay [3], 3.1 µM (active) and 14.9 µM (active); in [5] it was 3.1 µM (active) and 23.6 µM (active); in assay [6] it was 3.1 µM (active) and 14.9 µM (active); in assay [8], 4.91 µM (active) and 26.5 µM (active); in assay [18], 39 µM (active) and 26.5 µM (active). For the same compound, the Potency in assay [9] is 3.1 µM (active) and 23.6 µM (active); in assay [10], 3.9 µM (active) and 23.6 µM (active); in assay [13] it was 2.76 µM (active) and 23.6 µM (active); in assay [14], 55 µM (active); in assay [15], 3.47 µM (active) and 16.7 µM (active); in [20], 8.64 µM (active) and 23.4 µM (active).
With `C=C(C)C(=O)OCCOC(=O)C(=C)C`, the Potency result in assay [16], in assay [1], in assay [17], in assay [3], in assay [4] and in assay [5] was “inactive” throughout. Also, the Potency entry in assay [6], in [7], in assay [8], in assay [10], in [11] and in assay [19] was “inactive” each time. For the same compound, the Potency entry in assay [12], in assay [13], in [14] and in assay [15] was “inactive” throughout. In addition, in assay [2], the max response was 7.24% (inactive) and -0.024% (inactive).
For `CC(=O)C1(C)CC2=C(CCCC2(C)C)CC1C` (centres undefined), the Potency entry in [16], in assay [1], in assay [3], in assay [4], in assay [5] and in [6] was “inactive” throughout. Besides, the Potency entry in assay [7], in assay [18], in assay [10], in assay [11], in assay [19] and in assay [12] was “inactive” each time. The Potency result in [13], in assay [14] and in [15] was “inactive” each time. In addition, the max response in assay [2] was -4.9% (inactive) and 2.42% (inactive).
On to `COC(=O)Nc1nc2ccc(S(=O)c3ccccc3)cc2[nH]1` (centres undefined), for which the Potency in assay [16] is 1.34 µM (active); in assay [2], 756 nM (active); in assay [5], “inactive and 10.7 µM (active)”; in assay [6], 848 nM (active); in [19], 952 nM (active); in assay [12], “inactive and 1.69 µM (active)”. In addition, the Potency entry in [1], in assay [17], in assay [3], in assay [4], in assay [7] and in [8] was “inactive” each time. The Potency entry in assay [10], in [11], in [13], in assay [14] and in [15] was “inactive” in each case.
`CCOC(=O)C(C#N)=C(c1ccccc1)c1ccccc1`: the Potency entry in [16], in assay [1], in assay [17], in assay [3], in assay [4] and in assay [5] was “inactive” in each case. Further, the Potency result in assay [6], in [7], in assay [8], in assay [10], in assay [11] and in assay [19] was “inactive” each time. The Potency entry in assay [12], in assay [13], in assay [14] and in assay [15] was “inactive” throughout. For the same compound, in assay [2], the max response is -18.4% (inactive) and -13.3% (inactive).
Turning to `C[C@]12CCC(=O)C=C1CC[C@@H]1[C@@H]2C(=O)C[C@@]2(C)[C@H]1CC[C@]2(O)C(=O)CO`, the Potency result in [16], in [1], in [17], in assay [3], in [4] and in assay [5] was “inactive” in each case. Besides, the Potency entry in assay [6], in assay [8], in assay [9], in assay [10], in assay [11] and in assay [19] was “inactive” throughout. The Potency entry in assay [12], in assay [13], in assay [15] and in assay [20] was “inactive” in each case. Also, the max response in [2] was -10% (inactive) and -11.4% (inactive). Also, the Potency in assay [14] was 5.49 µM (active).
In the case of `c1ccc2c(c1)Oc1ccccc1S2`, the Potency result in assay [16], in [1], in assay [3], in [4], in [5] and in assay [6] was “inactive” throughout. The Potency entry in [7], in assay [18], in assay [10], in assay [11], in assay [19] and in assay [12] was “inactive” each time. Besides, the Potency entry in assay [13], in assay [14], in [15] and in assay [20] was “inactive” each time. Besides, the max response in assay [2] is -19.5% (inactive) and -6.23% (inactive). Also, in assay [8], the Potency was 49.8 µM (active) and inactive.
As for `O=S(=O)(O)c1ccc(O)cc1`, the Potency entry in assay [16], in [1], in assay [17], in assay [3], in assay [4] and in assay [5] was “inactive” in each case. Besides, the Potency result in [6], in [7], in assay [8], in assay [10], in [11] and in assay [19] was “inactive” each time. The Potency entry in assay [12], in [13], in [14], in [15] and in assay [20] was “inactive” each time. The max response in assay [2] was 9.46% (inactive) and 3.12% (inactive).
With `C#C[C@]1(O)CC[C@H]2[C@@H]3CCc4cc(OC)ccc4[C@H]3CC[C@@]21C`, the Potency entry in [1], in assay [17], in assay [3], in [4], in [7] and in assay [10] was “inactive” each time. Also, the Potency entry in [11], in assay [13], in [14], in assay [15] and in assay [20] was “inactive” in each case. For the same compound, the Potency is 24.5 µM (active) and 19 µM (active) in [2]; 23.9 µM (active) in [9]; 34.7 µM (active) and 19 µM (active) in assay [19].
Consider `CNCCCC12CCC(c3ccccc31)c1ccccc12`, for which the Potency in [16] was 54.9 µM (active); in assay [2], 49 µM (active) and 23.9 µM (active); in assay [17], 54.9 µM (active); in assay [3], 54.9 µM (active) and 26.8 µM (active); in [4] it was 43.6 µM (active) and 23.9 µM (active); in assay [5], 43.6 µM (active) and 23.9 µM (active). In addition, the Potency in assay [6] is 34.7 µM (active) and 23.9 µM (active); in assay [8] it was 49 µM (active); in assay [9] it was 34.7 µM (active) and 23.9 µM (active); in assay [11], 49 µM (active); in assay [19], 49000 nM (active). Moreover, the Potency entry in [1], in assay [10], in assay [12] and in [15] was “inactive” in each case.
